From PubChem BioAssay
Compounds with a hit are over-represented: about 10% of the library has one in this group of screens.
NIH3T3 tox: cytotoxic compounds in NIH 3T3 cells; NIH 3T3 viability, CellTiter-Glo ATP luminescence, 48-72 h; Potency, µM (highest dose often 96.7 µM), usual class: inhibitors; 94,000 tested, 4.3% active; also: nearly all actives have a fitted effect of over 55% in size
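Cytotoxicity is measured as loss of cellular ATP: NIH 3T3 cells (400/well) are exposed to compound for 48 or 72 hr at 37 °C, then CellTiter-Glo luminescence is imaged after 10 min at room temperature.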
HEK cytotox: kills HEK 293 cells; 94,000 tested, 6.6% active; HEK 293 viability, ATP luminescence (CellTiter-Glo), 48-72 h; Potency, µM (highest dose often 115 µM), hits mostly inhibitors; also: nearly all actives have a fitted effect of over 60% in size
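Read-out: CellTiter-Glo ATP luminescence. Cells: HEK 293, 250 cells/well. Exposure: 48 or 72 hr, 37 degree Celsius.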
GPT2 inhibitor: GPT2 alanine aminotransferase inhibition. 100,000 tested, 0.25% active. AID 1671188. Q8TD30. Potency, µM (highest dose often 57.7 µM), actives largely listed as inhibitors. Recombinant GPT2, coupled pyruvate oxidase/HRP Amplex Red fluorescence; also: nearly all actives have a fitted effect of over 60% in size
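Fluorescence of coupled pyruvate oxidase/HRP/Amplex Red system (50uM Amplex, 30 min, dark) reports pyruvate formed by GPT2. Enzyme reaction: 10ng/uL GPT2, 2mM L-alanine, 250uM a-KG, 30 min room temperature, pH 7.5; 50uM AOA control.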
FLuc inh: inhibitors of firefly (Photinus pyralis) luciferase | 76,000 tested, 2.5% active | Potency, µM (doses to about 115 µM), most hits filed as inhibitors | AID 1347043 | purified P. pyralis luciferase, luminescence, biochemical | P08659; also: nearly all actives have a fitted effect of over 65% in size
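Biochemical qHTS: compound (6-point titration) added to 10uM D-luciferin plus 10uM ATP in Tris acetate pH 7.5 buffer with Mg, Tween-20 and BSA, then purified enzyme at 10nM; light output imaged.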
hNpr1 antagonist: antagonists of human natriuretic peptide receptor Npr1; HEK293 hNpr1 GloSensor cGMP, ANP-stimulated luminescence; Potency, µM (doses to about 46.3 µM), hits mostly inhibitors; 76,000 tested, 1.6% active; calls by dose curve; also: nearly all actives have a fitted effect of over 60% in size
Target sequence (P16066 whole entry, looked up): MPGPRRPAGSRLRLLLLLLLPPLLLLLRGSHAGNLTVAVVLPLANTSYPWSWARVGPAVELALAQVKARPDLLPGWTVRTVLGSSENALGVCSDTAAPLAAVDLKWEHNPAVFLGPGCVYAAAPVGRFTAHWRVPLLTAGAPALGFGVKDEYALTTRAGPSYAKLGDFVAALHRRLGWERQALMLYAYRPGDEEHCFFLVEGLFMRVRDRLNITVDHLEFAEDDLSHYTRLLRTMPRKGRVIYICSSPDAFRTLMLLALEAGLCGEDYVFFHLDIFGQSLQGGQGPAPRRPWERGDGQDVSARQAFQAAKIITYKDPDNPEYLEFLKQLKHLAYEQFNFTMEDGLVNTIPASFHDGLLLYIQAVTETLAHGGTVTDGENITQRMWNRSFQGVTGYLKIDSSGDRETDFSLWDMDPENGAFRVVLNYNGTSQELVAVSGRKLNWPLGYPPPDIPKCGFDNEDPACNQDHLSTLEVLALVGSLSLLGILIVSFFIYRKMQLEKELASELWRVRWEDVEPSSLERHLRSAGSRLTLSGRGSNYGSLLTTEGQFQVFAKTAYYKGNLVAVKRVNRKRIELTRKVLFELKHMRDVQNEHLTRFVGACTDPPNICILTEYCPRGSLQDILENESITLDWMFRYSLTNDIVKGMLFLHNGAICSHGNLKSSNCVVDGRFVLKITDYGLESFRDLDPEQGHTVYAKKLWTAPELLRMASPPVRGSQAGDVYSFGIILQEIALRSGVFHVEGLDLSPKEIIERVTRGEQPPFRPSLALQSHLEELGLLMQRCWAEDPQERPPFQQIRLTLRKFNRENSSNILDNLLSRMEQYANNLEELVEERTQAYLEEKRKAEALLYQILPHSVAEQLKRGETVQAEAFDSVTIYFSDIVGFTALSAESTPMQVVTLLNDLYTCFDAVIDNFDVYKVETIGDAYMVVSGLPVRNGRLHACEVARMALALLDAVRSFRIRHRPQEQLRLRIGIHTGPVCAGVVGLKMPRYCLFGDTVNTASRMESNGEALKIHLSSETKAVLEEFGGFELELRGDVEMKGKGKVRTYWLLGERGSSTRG
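HEK293 cells stably expressing human Npr1 and cGMP GloSensor pGS-40F, loaded 2 h with 2% GloSensor reagent, given compound 30 min at room temperature. Luminescence read before and 20 min after 0.1 nM hNppA.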
Of the large screens only hits and unclear results are named; the others gave an inactive call; ! = not confirmed by another sample. Unless noted, calls follow the shape of the dose curve; as a rule, active = well fitted curve in the direction sought with a large enough effect; inconclusive = small, poorly fitted or top-dose-only effect, or another doubt; inactive = no such curve, though single readings can be large; an effect the other way counts as inactive or inconclusive.

COc1ccc(-c2cc(N3CCCC(NC(=O)c4cccc(NC(C)=O)c4)C3)n[nH]2)cc1 (configuration not stated)	NIH3T3 tox inconclusive, HEK cytotox inconclusive, GPT2 inhibitor inconclusive, FLuc inh 28µM
CC(C)CNc1ccc2c(n1)C(C)(C(=O)NC1CCN(C)CC1)CN(Cc1ccccc1)C2 (configuration not stated)	NIH3T3 tox 32µM, HEK cytotox inconclusive
CCOCCOC1CCN(C(=O)c2ccccc2OC)CC1	none
O=C(NCc1cccnc1)C1CCCN(Cc2cccc(-c3ccc(F)cc3F)c2)C1 (configuration not stated)	NIH3T3 tox inconclusive, HEK cytotox inconclusive (no result: FLuc inh, hNpr1 antagonist)
OCc1cccc(-c2ccc3ncc(Nc4ccccc4Cl)n3n2)c1	NIH3T3 tox inconclusive, HEK cytotox 89µM, FLuc inh 22µM
CN1CCCC1CCNc1nccc(-c2cnn(-c3ccc(F)cc3)c2)n1 (configuration not stated)	NIH3T3 tox inconclusive, HEK cytotox 44.7µM, FLuc inh inconclusive
O=C(Nc1cccnc1)[C@@H]1C[C@@H](c2ccc(F)cc2)N(Cc2ccccc2)C1	NIH3T3 tox 79µM, HEK cytotox inconclusive, hNpr1 antagonist inconclusive
CCc1nc2cc(N3CCC(C(=O)NCc4ccc5c(c4)OCO5)CC3)cnc2nc1CC	NIH3T3 tox inconclusive
O=C(Nc1ccc2c(c1)OCCO2)N1c2ccccc2CC1c1nc(C2CC2)no1 (configuration not stated)	HEK cytotox inconclusive, FLuc inh 13µM
OC(c1cccc(C(F)(F)F)c1)c1nc(Nc2ccccc2)n[nH]1 (configuration not stated)	NIH3T3 tox inconclusive, HEK cytotox 89µM
Cc1cc(=O)n(CC(=O)Nc2ccc(C)c(C)c2)c(N(C)Cc2ccccc2)n1	NIH3T3 tox inconclusive, HEK cytotox inconclusive, hNpr1 antagonist inconclusive
COc1ccc(-c2cc(C(=O)N3CCN(Cc4ccccc4)CC3)c3cnn(C)c3n2)cc1	NIH3T3 tox inconclusive, HEK cytotox 35µM (no result: GPT2 inhibitor, FLuc inh, hNpr1 antagonist)
CC(=O)OC[C@@]12[C@@H](OC(C)=O)C[C@@H](C)[C@](C)([C@@H]3C[C@H]4C=CO[C@H]4O3)[C@H]1CCC[C@]21CO1	none (no result: NIH3T3 tox, HEK cytotox, FLuc inh, hNpr1 antagonist)
COCCNC(=O)C1CCN(c2nccc(Nc3ccc(C)cc3)n2)CC1	NIH3T3 tox inconclusive, HEK cytotox inconclusive (no result: FLuc inh, hNpr1 antagonist)
Cc1ccsc1C(=O)Nc1ccc(-c2nnc3n2CCCC3)cc1	NIH3T3 tox inconclusive, FLuc inh 35µM
c1ccc(COc2ccc(CN3CCN(C4CCNC4)CC3)cc2)cc1 (configuration not stated)	NIH3T3 tox 45µM, HEK cytotox inconclusive, GPT2 inhibitor inconclusive, FLuc inh inconclusive
O=C(C1CC1)N1CCOc2ccc(CN3CCc4ccccc4C3)cc2C1	HEK cytotox 40µM, hNpr1 antagonist inconclusive
Fc1ccc(CNc2cc3c(cn2)NCCN(Cc2ccccc2)C3)cc1	NIH3T3 tox inconclusive, HEK cytotox inconclusive, GPT2 inhibitor inconclusive
O=C(c1nc(-c2ccccc2)c2ccccn12)N1CCCC1	HEK cytotox inconclusive
COc1cccc(CNC(=O)CN2C(=O)NC3(CCC(C)CC3)C2=O)c1 (configuration not stated)	none
C1=C(c2cc(-c3cccc(N4CCOCC4)c3)cn3cncc23)CCOC1	NIH3T3 tox inconclusive, HEK cytotox inconclusive, GPT2 inhibitor inconclusive
Cc1nc([C@H]2CCN(CC3CCCCC3)C[C@H]2NC(=O)C2CCOCC2)n[nH]1	none
CN1CCN(Cc2ccc(-c3cnc4c(OCc5ccccc5)nccn34)cc2)CC1	NIH3T3 tox inconclusive, HEK cytotox inconclusive, FLuc inh 32µM, hNpr1 antagonist inconclusive
O=C(Nc1ccccc1)c1nnn2c1CN(Cc1ccccc1)C(=O)CC2	NIH3T3 tox 100µM
CC(C)C[C@@H]1N[C@H](C(=O)NCCN2CCCC2)Cc2c[nH]c3cccc1c23	NIH3T3 tox inconclusive, HEK cytotox inconclusive
O=C1c2cnc(-c3ccc(O)c(F)c3)nc2OCCN1c1ccccc1	NIH3T3 tox 8.9µM, HEK cytotox 45µM, FLuc inh inconclusive
O=C(c1nc(-c2ccccc2)c2ccccn12)N1CCN(c2ncccn2)CC1	HEK cytotox 79µM
Cc1ccc(-n2cccc2CC(=O)N2CCCC2)cc1	none
COc1ccc(CNC(=O)c2cc3c(n2C)CCN(Cc2ccc(F)cc2)C3)cc1	NIH3T3 tox inconclusive, HEK cytotox inconclusive
COCCN1CCC(C(=O)Nc2ccc(Oc3ccccc3F)cc2)CC1	NIH3T3 tox inconclusive, HEK cytotox 50µM
CCOc1ccccc1NC(=O)Cn1c(N2CCc3ccccc3C2)nc(C)cc1=O	NIH3T3 tox inconclusive, HEK cytotox inconclusive, hNpr1 antagonist inconclusive
Cc1ncccc1C(=O)N1CCC(Oc2cnc3c(ccn3-c3cncnc3)c2)CC1	NIH3T3 tox 70.8µM
CNc1nc(Nc2ccc(C(=O)N3CCOCC3)cc2OC)ncc1Cl	none (no result: NIH3T3 tox, HEK cytotox, FLuc inh, hNpr1 antagonist)
CC1(c2ccccc2)N(Cc2ccccc2F)C(=O)OC12CCN(Cc1cccnc1)CC2 (configuration not stated)	NIH3T3 tox inconclusive, HEK cytotox inconclusive
COc1ccccc1CC(=O)N1CCCc2ncc(C(=O)Nc3cccc(Cl)c3)cc21	NIH3T3 tox inconclusive, HEK cytotox 56.2µM, hNpr1 antagonist inconclusive
CCc1nc(CC)n2ccn(Cc3ccccn3)c(=O)c12	none
c1ccc(CN2CCC(Oc3cnc4c(ccn4-c4cncnc4)c3)CC2)cc1	NIH3T3 tox inconclusive, HEK cytotox 100µM
COc1ccc(C(=O)N2CCC3(CC2)NC(=O)c2ccccc2O3)cc1	NIH3T3 tox inconclusive
O=C(c1cc(-c2ccc(Cl)cc2Cl)c2cccn2n1)N1CCN(c2ncccn2)CC1	NIH3T3 tox inconclusive, HEK cytotox inconclusive (no result: FLuc inh, hNpr1 antagonist)
Cc1nn2c(c1-c1ccccc1C(C)C)N(C(=O)c1cc3ccccc3n1C)CCC2	NIH3T3 tox 22µM, HEK cytotox 50µM, hNpr1 antagonist inconclusive
COc1ccc(-c2cc(N3CCCN(C(=O)c4cc5ccccc5[nH]4)CC3)n[nH]2)cc1	NIH3T3 tox 35µM, HEK cytotox 45µM, FLuc inh inconclusive
Cc1cn2nnc(C(=O)N3CCC(C(=O)Nc4ccc(F)c(F)c4)CC3)c2c(=O)[nH]1	none
Cc1ccc(C(=O)N(C)C2CCc3ccccc32)cc1 (configuration not stated)	NIH3T3 tox inconclusive, HEK cytotox 100µM, FLuc inh inconclusive
c1ccc(-c2cc3c(cn2)NCCN(Cc2ccccn2)C3)cc1	HEK cytotox inconclusive
